According to PubChem BioAssay (NCI):
This is part of a sample that, as a whole, favours compounds with a hit. Of some 83,000 tested, about 20% had one in any assay.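 Cell lines were cultured in 96-well plates, exposed to a single compound concentration, and assessed for percent growth 48 hours later.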 Active and inactive are the calls of the source. The calls were made as follows: active = growth percent below 10; inactive = the rest.

The compounds below were run on T-47D breast (assay: NCI-60 one-dose screen, 48 h (100 = growth as untreated, 0 = no growth, -100 = all killed)). Settings: 10 µM unless noted.

SMILES	growth
CCOC(=O)C1=C(C)n2nc(CC#N)c(C#N)c2NC1c1ccc(Cl)cc1 (stereo not given)	110% (inactive)
Cc1cccc(C)c1NCc1nnc(-c2ccco2)o1	80.6% (inactive)
COC(=O)/C=C1\SC(=Nc2cccc(Cl)c2)N(CCc2c[nH]c3ccccc23)C1=O	11.9% (inactive)
COc1ccc(C(C)c2cc(OC)c(OC)c(OC)c2)cc1 (stereo not given)	63.1% (inactive)
CCO/C=N/S(=O)(=O)c1cc2c(cc1Cl)NC=NS2(=O)=O	105% (inactive)
COc1ccc([C@H]2[C@@H](F)C(=O)N2c2cc(OC)c(OC)c(OC)c2)cc1F	74.9% (inactive)
O=C(CN1N=C(c2ccc(F)cc2)CCC1=O)Nc1nccs1	83.7% (inactive)
Nc1cc(N)nc(SCC(=O)O)n1	105% (inactive)
CCOC(=O)NCCc1nc2c([nH]1)c(=O)n(C)c(=O)n2C	102% (inactive)
C=C1C(=O)O[C@H]2[C@H]1CC/C(COC(=O)n1ccnc1)=C\CC[C@@]1(C)O[C@@H]21	78.2% (inactive)
COc1ccccc1-c1ccc2nc(NC(=O)Nc3cc(C(F)(F)F)cc(C(F)(F)F)c3)sc2c1	-13.5% (active)
O=C1NC(SCc2ccc(F)cc2)=N/C1=C/c1cccc(OCc2ccc(Cl)cc2)c1	53.5% (inactive)
O=C(CCc1nnc2sc(OCc3ccccc3)nn12)c1nc2ccc([N+](=O)[O-])cc2[nH]1	97.7% (inactive)
Nc1c(C(=O)Nc2ccccn2)sc2nc3c(cc12)CCCC3	43% (inactive)
Cc1nnc(/N=C2\NC(=O)/C(=C/c3ccsc3)S2)s1	84.4% (inactive)
